Measured values from PubChem BioAssay AID1159580 (chemical genetic matrix, 2015).
“And” between values parts separate entries of the source, which are not always exact repeats. Equal entries are not always repeated. About 2,000 (36%) of roughly 5,500 compounds were called active. Roughly 18% stayed inconclusive and do not appear here. Rule as the data show it: active = normalized growth mostly below about 0.91 (no sharp cut-off); inconclusive = no clear call, values can overlap the other calls; inactive = mostly above about 0.92. The list shows a part of the results.

Assay: chemical genetic growth profiling, strain panel (AID 1159580);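 also: tested at 20 µM; growth read once vehicle control cultures reached saturation at 30 °C; 1 = growth at the plate median or of vehicle wells; lower values mean less growth of the strain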
Settings: S. cerevisiae deletion strains, growth OD

Measured: normalized growth

CCN(CCCc1ccccc1)CCCc1ccccc1
inactive: locus YAL021C, strain ccr4, hits give low values 0.915 | locus YAL030W, strain snc1, hits give low values 0.991 | locus YBL061C, strain skt5, hits give low values 0.981 | locus YBR009C, strain hhf1, hits give low values 1.01 | locus YBR021W, strain FUR4, hits give low values 0.977 | locus YBR023C, strain chs3, hits give low values 0.96 | locus YBR171W, strain sec66, hits give low values 0.97 | locus YBR229C, strain ROT2, hits give low values 1 | locus YBR231C, strain swc5, hits give low values 0.987 | locus YBR279W, strain paf1, hits give low values 0.983 | locus YCL011C, strain gbp2, hits give low values 0.966 | locus YCL016C, strain dcc1, hits give low values 0.939 | locus YCL029C, strain bik1, hits give low values 1.02 | locus YCL061C, strain MRC1, hits give low values 0.965 | locus YCL069W, strain vba3, hits give low values 0.985 | locus YCR088W, strain abp1, hits give low values 0.99 | locus YDL005C, strain med2, hits give low values 0.99 | locus YDL035C, strain GPR1, hits give low values 0.976 | locus YDL040C, strain nat1, hits give low values 0.984 | locus YDL074C, strain BRE1, hits give low values 1.01 | locus YDL101C, strain DUN1, hits give low values 1.02 | locus YDL134C, strain PPH21, hits give low values 0.976 | locus YDL185W, strain tfp1, hits give low values 1.03 | locus YDL192W, strain arf1, hits give low values 1.02 | locus YDR001C, strain nth1, hits give low values 0.985 | locus YDR069C, strain doa4, hits give low values 0.974 | locus YDR101C, strain arx1, hits give low values 1.03 | locus YDR150W, strain NUM1, hits give low values 1 | locus YDR159W, strain sac3, hits give low values 1.01 | locus YDR162C, strain NBP2, hits give low values 1.01 | locus YDR195W, strain ref2 1.02 | locus YDR297W, strain sur2, hits give low values 0.99 | locus YDR318W, strain mcm21, hits give low values 1.01 | locus YDR334W, strain swr1, hits give low values 0.983 | locus YDR335W, strain msn5, hits give low values 0.983 | locus YDR388W, hits give low values 1.02 | locus YDR392W, strain spt3, hits give low values 0.951 | locus YDR502C, strain sam2, hits give low values 1.02 | locus YEL003W, strain gim4, hits give low values 0.99 | locus YEL037C, strain rad23, hits give low values 0.984 | locus YEL061C, strain CIN8 (second series), hits give low values 0.988 | locus YEL061C, strain CIN8, hits give low values 1 | locus YER015W, strain faa2, hits give low values 0.977 | locus YER016W, strain bim1, hits give low values 1 | locus YER110C, hits give low values 1.04 | locus YER111C, strain swi4, hits give low values 0.962 | locus YER155C, strain BEM2 (second series), hits give low values 0.99 | locus YER155C, strain BEM2, hits give low values 0.999 | locus YER167W, strain BCK2, hits give low values 0.975 | locus YFR010W, strain ubp6, hits give low values 0.98 | locus YGL078C, strain dbp3, hits give low values 1.02 | locus YGL086W, strain mad1, hits give low values 1.01 | locus YGL167C, strain pmr1, hits give low values 0.983 | locus YGL173C, strain kem1, hits give low values 0.979 | locus YGL227W, strain vid30, hits give low values 0.994 | locus YGL240W, strain doc1, hits give low values 0.971 | locus YGL248W, strain PDE1, hits give low values 0.997 | locus YGL253W, strain hxk2, hits give low values 0.978 | locus YGR078C, strain PAC10, hits give low values 1 | locus YGR135W, strain pre9, hits give low values 1.01 | locus YGR252W, strain gcn5, hits give low values 0.945 | locus YHR013C, strain ard1, hits give low values 0.927 | locus YHR027C, strain rpn1, hits give low values 0.978 | locus YHR030C, strain SLT2, hits give low values 1 and 1.01 | locus YHR079C, strain IRE1 (second series), hits give low values 1.03 | locus YHR079C, strain IRE1, hits give low values 1.03 | locus YHR094C, strain hxt1, hits give low values 1.03 | locus YHR129C, strain ARP1, hits give low values 1 | locus YHR142W, strain chs7, hits give low values 0.93 | locus YHR200W, strain rpn10, hits give low values 1.02 | locus YIL066C, strain RNR3, hits give low values 0.965 | locus YIL073C, strain SPO22, hits give low values 0.999 | locus YIL125W, strain kgd1, hits give low values 1.03 | locus YIR030C, strain dcg1, hits give low values 1.03 | locus YJL092W, strain hpr5, hits give low values 0.976 | locus YJL095W, strain BCK1 (second series), hits give low values 0.981 | locus YJL095W, strain BCK1, hits give low values 1.02 | locus YJL115W, strain asf1, hits give low values 0.98 | locus YJL129C, strain trk1, hits give low values 0.956 | locus YJL134W, strain LCB3, hits give low values 1 | locus YJL154C, strain vps35, hits give low values 0.977 | locus YJL164C, strain tpk1, hits give low values 0.97 | locus YJL166W, strain qcr8, hits give low values 0.93 | locus YJL168C, strain set2, hits give low values 1.02 | locus YJL187C, strain SWE1 (second series), hits give low values 1.02 | locus YJL187C, strain SWE1, hits give low values 0.991 | locus YJR043C, strain POL32, hits give low values 0.949 | locus YJR066W, strain TOR1, hits give low values 0.985 | locus YKL009W, strain mrt4, hits give low values 1.01 | locus YKL068W, hits give low values 1.01 | locus YKL085W, strain MDH1 (second series), hits give low values 1 | locus YKL085W, strain MDH1, hits give low values 1 | locus YKL160W, strain elf1, hits give low values 0.935 | locus YKR001C, strain vps1, hits give low values 1.02 | locus YKR026C, strain gcn3, hits give low values 0.983 | locus YKR091W, strain srl3, hits give low values 0.99 | locus YLL001W, strain dnm1, hits give low values 0.914 | locus YLL026W, hits give low values 0.997 | locus YLL041C, strain sdh2, hits give low values 0.989 | locus YLR027C, strain aat2, hits give low values 0.982 | locus YLR039C, strain RIC1, hits give low values 1.04 | locus YLR058C, strain SHM2, hits give low values 1.02 | locus YLR102C, strain apc9, hits give low values 1.02 | locus YLR113W, strain HOG1, hits give low values 1.01 | locus YLR221C, strain rsa3, hits give low values 0.961 | locus YLR258W, strain gsy2, hits give low values 0.973 | locus YLR262C, strain YPT6, hits give low values 1.06 | locus YLR268W, strain sec22, hits give low values 1.03 | locus YLR320W, strain mms22, hits give low values 0.894 | locus YLR330W, strain CHS5, hits give low values 0.994 | locus YLR342W, strain FKS1 (second series), hits give low values 0.963 | locus YLR342W, strain FKS1, hits give low values 0.981 | locus YLR357W, strain rsc2, hits give low values 0.953 | locus YLR370C, strain arc18, hits give low values 0.963 | locus YLR371W, strain rom2, hits give low values 1.02 | locus YLR384C, strain iki3, hits give low values 0.983 | locus YLR418C, strain cdc73, hits give low values 0.988 | locus YML016C, strain PPZ1, hits give low values 1.01 | locus YML032C, strain rad52, hits give low values 1.01 | locus YML120C, strain ndi1, hits give low values 0.943 | locus YML124C, strain tub3, hits give low values 1.02 | locus YMR058W, strain fet3, hits give low values 0.97 | locus YMR078C, strain ctf18, hits give low values 1.03 | locus YMR125W, strain sto1, hits give low values 0.96 | locus YMR129W, hits give low values 0.984 | locus YMR205C, strain PFK2, hits give low values 0.952 | locus YMR223W, strain ubp8, hits give low values 1.02 | locus YMR231W, strain pep5, hits give low values 0.99 | locus YMR307W, strain GAS1, hits give low values 1.06 | locus YNL067W, strain RPL9B, hits give low values 1.02 | locus YNL071W, strain lat1, hits give low values 0.973 | locus YNL153C, strain GIM3, hits give low values 1 | locus YNL183C, strain NPR1, hits give low values 0.957 | locus YNL209W, strain ssb2, hits give low values 0.975 | locus YNL233W, strain BNI4, hits give low values 1.03 | locus YNL248C, strain rpa49, hits give low values 0.951 | locus YNL250W, strain rad50, hits give low values 1.02 | locus YNL271C, strain bni1, hits give low values 1.04 | locus YNL298W, strain CLA4, hits give low values 1.03 | locus YNL307C, strain MCK1, hits give low values 1.04 | locus YNL322C, strain KRE1 (second series), hits give low values 0.992 | locus YNR049C, strain mso1, hits give low values 0.977 | locus YNR052C, strain pop2, hits give low values 1.03 | locus YOL006C, strain TOP1, hits give low values 0.909 | locus YOL012C, strain htz1 0.929 | locus YOL147C, strain pex11, hits give low values 1.03 | locus YOR001W, strain rrp6, hits give low values 0.982 | locus YOR061W, strain CKA2, hits give low values 1.01 | locus YOR069W, strain VPS5, hits give low values 1.01 | locus YOR070C, strain gyp1, hits give low values 0.979 | locus YOR080W, strain dia2, hits give low values 0.984 | locus YOR083W, strain WHI5, hits give low values 0.93 | locus YOR106W, strain vam3, hits give low values 0.961 | locus YOR136W, strain idh2, hits give low values 1.03 | locus YOR144C, strain elg1, hits give low values 1.03 | locus YOR184W, strain ser1, hits give low values 1.05 | locus YOR231W, strain MKK1, hits give low values 1.01 | locus YOR265W, strain rbl2, hits give low values 1 | locus YOR270C, strain vph1, hits give low values 0.885 | locus YOR290C, strain snf2, hits give low values 0.919 | locus YOR316C, strain cot1, hits give low values 1.03 | locus YPL051W, strain arl3, hits give low values 0.93 | locus YPL078C, strain atp4, hits give low values 0.932 | locus YPL106C, strain sse1, hits give low values 0.947 | locus YPL240C, strain hsp82, hits give low values 0.996 | locus YPL241C, strain CIN2, hits give low values 1 | locus YPL256C, strain CLN2, hits give low values 1.01 | locus YPR119W, strain clb2, hits give low values 1.03 | locus YPR141C, strain kar3, hits give low values 1.04 | locus YPR163C, strain tif3, hits give low values 1.05 | locus YPR167C, strain met16, hits give low values 1.03 | strain wtn01, hits give low values 1.04
active: locus YAL026C, strain drs2, hits give low values 0.862 | locus YDR137W, strain rgp1, hits give low values 0.735 | locus YLR262C, strain YPT6 (second series), hits give low values 0.701
